We go through eleven compounds from PubChem BioAssay (NCATS).

Test [1] can be described thus: Quantitative High-Throughput drug screen in 47 multiple myeloma cell lines against the NCATS MIPE library collection: KMS34_JCRB cell viability assay (AID 1918985). Further: nearly all actives have a fitted effect of over 40% in size. An outline of the steps: (§1)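 Viability after 48 h drug exposure was measured as ATP-dependent luminescence. Cells, 500 per well, sat at 37 °C under 5% CO2; DMSO wells set 100%, media-only wells 0%.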
A short description of test [2]: Quantitative High-Throughput drug screen in 47 multiple myeloma cell lines against the NCATS MIPE library collection: OCIMY7_PLB cell viability assay (AID 1918987). Further: nearly all actives have a fitted effect of over 65% in size. An outline of the steps:
as §1

Test [3] in a line: Quantitative High-Throughput drug screen in 47 multiple myeloma cell lines against the NCATS MIPE library collection: OPM1_PLB cell viability assay (AID 1918989). Further: nearly all actives have a fitted effect of over 40% in size. In a few lines:
as §1

A short description of test [4]: Quantitative High-Throughput drug screen in 47 multiple myeloma cell lines against the NCATS MIPE library collection: SKMM1_PLB cell viability assay (AID 1919863). Further: nearly all actives have a fitted effect of over 35% in size. The note with it: SKMM1 myeloma viability, CellTiter-Glo ATP, 48 h; viability: stronger effect = lower value. An outline of the steps: as §1
On the technique in general: In ATP-based viability assays light output follows the ATP content of the culture.

The nature of test [5]: Quantitative High-Throughput drug screen in 47 multiple myeloma cell lines against the NCATS MIPE library collection: XG6_PLB cell viability assay (AID 1919865). Further: nearly all actives have a fitted effect of over 40% in size. An outline of the steps:
as §1

Test [6] is described as follows: Quantitative High-Throughput drug screen in 47 multiple myeloma cell lines against the NCATS MIPE library collection: XG1_PLB cell viability assay (AID 1919866). Further: nearly all actives have a fitted effect of over 35% in size. In a few lines:
as §1

The nature of test [7]: Quantitative High-Throughput drug screen in 47 multiple myeloma cell lines against the NCATS MIPE library collection: VP6_DJ cell viability assay (AID 1919867). Further: nearly all actives have a fitted effect of over 40% in size. In a few lines:
as §1

Test [8] is described as follows: Quantitative High-Throughput drug screen in 47 multiple myeloma cell lines against the NCATS MIPE library collection: UTMC2_PLB cell viability assay (AID 1919868). Further: nearly all actives have a fitted effect of over 55% in size. The note with it: CellTiter-Glo ATP luminescence, 48 h; viability (% of DMSO control): at 45.8 µM (top of the series) unless noted. An outline of the steps:
as §1

A short description of test [9]: Quantitative High-Throughput drug screen in 47 multiple myeloma cell lines against the NCATS MIPE library collection: PE2_PLB cell viability assay (AID 1919869). Further: nearly all actives have a fitted effect of over 35% in size. An outline of the steps:
as §1

Test [10] in a line: Quantitative High-Throughput drug screen in 47 multiple myeloma cell lines against the NCATS MIPE library collection: OPM2_DSMZ cell viability assay (AID 1919872). Further: nearly all actives have a fitted effect of over 30% in size. An outline of the steps:
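CellTiter-Glo ATP luminescence gave viability after 48 h compound treatment at 37C of 500 multiple myeloma cells per well. Normalisation used DMSO-only wells as 100% and media-only wells as 0% viability; primary qHTS of approved and investigational drugs.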

The nature of test [11]: Quantitative High-Throughput drug screen in 47 multiple myeloma cell lines against the NCATS MIPE library collection: KMS11_JCRBsus cell viability assay (AID 1919873). Further: nearly all actives have a fitted effect of over 50% in size. An outline of the steps:
as §1

Test [12] in a line: qHTS drug screen for cell cycle checkpoint inhibitors in PARPi-resistant BRCA-mutant ovarian cancer cell lines. (AID 1963452; calls by dose curve). To be noted: PEO1/OlaR viability, CellTiter-Glo luminescence, 96 h; for Z-AUC: stronger effect = lower value. An outline of the steps: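 PEO1, PEO4 and PEO1/OlaR ovarian cancer cells, 600 per well, exposed 96 h at 37C to a dilution series. Viability read by CellTiter-Glo luminescence, normalized to DMSO and empty wells; activity summarized as Z-AUC.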
Background: Quantitative high-throughput screening tests each substance at several concentrations.

Test [13] is described as follows: Quantitative High-Throughput drug screen in 47 multiple myeloma cell lines against the NCATS MIPE library collection: OCIMY5_PLB cell viability assay (AID 1918988). Further: nearly all actives have a fitted effect of over 65% in size. An outline of the steps:
as §1

Test [14] in a line: Quantitative High-Throughput drug screen in 47 multiple myeloma cell lines against the NCATS MIPE library collection: U266_ATCC cell viability assay (AID 1919864). Further: nearly all actives have a fitted effect of over 35% in size. In a few lines: as §1
Test [15] is described as follows: Quantitative High-Throughput drug screen in 47 multiple myeloma cell lines against the NCATS MIPE library collection: KMS28BM_JCRB cell viability assay (AID 1919874). Further: nearly all actives have a fitted effect of over 35% in size. An outline of the steps:
as §1

A short description of test [16]: Quantitative High-Throughput drug screen in 47 multiple myeloma cell lines against the NCATS MIPE library collection: PCM6_Riken cell viability assay (AID 1919870). Further: nearly all actives have a fitted effect of over 30% in size. An outline of the steps:
as §1

Test [17] in a line: Quantitative High-Throughput drug screen in 47 multiple myeloma cell lines against the NCATS MIPE library collection: RPMI8226_ATCC cell viability assay (AID 1919871). Further: nearly all actives have a fitted effect of over 30% in size. An outline of the steps:
as §1

A short description of test [18]: qHTS for identification of novel therapeutic agents for treatment of microphthalmiaassociated transcription factor (MiT) renal cell carcinoma (RCC) (AID 1963991; calls by dose curve). The note with it: CellTiter-Glo, 48 h; for z-score: stronger effect = lower value. In a few lines: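 Curves over 11 concentrations were fitted to CellTiter-Glo luminescence, scaled between empty wells (0%) and DMSO (100%) viability. Cells were UOK109, UOK124 and UOK145 TFE3-fusion RCC lines at 500/well, exposed 48 hours at 37 C.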

[19] abbreviates: measured here: PEO1 parental Z-AUC.
The mark [20] stands for this setting: TFE3-RCC UOK109 viability, measured here: UOK109 Z-AUC.
[21] abbreviates: TFE3-RCC viability, measured here: UOK124 Z-AUC.
Where [22] appears, read: TFE3-RCC viability, measured here: UOK145 Z-AUC.

Inconclusive results are not listed. Activity calls are given as the source filed them. Unless noted, the call rests on the fitted dose curve; in most records, active means well fitted cell-killing curve with a large enough effect; inconclusive means small, poorly fitted or top-dose-only effect, or effect the other way; inactive means no such curve, though single readings can be large or run the other way.
Potency means the concentration at half of the fitted maximal effect.

For `COc1ccc(C(=O)CC2(O)C(=O)Nc3c(Cl)ccc(Cl)c32)cc1` (stereo not drawn), the Potency in test [1] is 2960 nM (active); in [2], 526 nM (active); in [3], 9350 nM (active); in test [4] it was 1180 nM (active); in [5] it was 833 nM (active); in test [6], 833 nM (active). The Potency was 2960 nM (active) in test [7]; 4180 nM (active) in test [8]; 4180 nM (active) in test [9]; 9350 nM (active) in test [10]; 1320 nM (active) in [11]. Besides, the Z-AUC is -0.119 (inactive) in test [12], -0.455 in test [12] (setting [19]) and -0.085 in [12] (measured here: PEO4 Z-AUC).

Turning to `Cn1c(=O)n(-c2ccc(C(C)(C)C#N)cc2)c2c3cc(-c4cnc5ccccc5c4)ccc3ncc21`, the Potency in test [1] was 13.2 nM (active); in test [2] it was 1480 nM (active); in test [13], 743 nM (active); in [4], 33.2 nM (active); in [14] it was 4180 nM (active); in [8], 9.3 nM (active). For the same compound, the Potency was 74.3 nM (active) in [10], 20.9 nM (active) in test [15] and 2 nM (active) in test [12]. Moreover, the Z-AUC is -1.42 in test [12] (setting [19]) and -1.44 in test [12] (measured here: PEO4 Z-AUC).

For the compound `O=C(C=Cc1cccc(S(=O)(=O)Nc2ccccc2)c1)NO`, the Potency is 1360 nM (active) in test [1]; 2150 nM (active) in test [2]; 1910 nM (active) in test [3]; 2700 nM (active) in test [14]; 4810 nM (active) in test [5]; 2410 nM (active) in [6]. Also, the Potency in test [7] was 855 nM (active); in [8], 1080 nM (active); in test [9], 3820 nM (active); in test [16], 2410 nM (active); in test [17] it was 3400 nM (active); in [10] it was 3820 nM (active). In addition, the Potency in [11] was 1210 nM (active); in test [15], 1360 nM (active).

Turning to `C[C@@H](Oc1cc(-n2cnc3ccc(CN4CCN(C)CC4)cc32)sc1C(N)=O)c1ccccc1C(F)(F)F`, the Potency in test [1] was 41.8 nM (active); in [13] it was 46.9 nM (active); in [14] it was 16600 nM (active); in [6], 14.8 nM (active); in [7], 18700 nM (active); in test [10] it was 59 nM (active). Moreover, the Potency in test [11] was 23.5 nM (active); in test [18] (TFE3-RCC UOK109 viability, active = Z-AUC below -0.8 in all three lines), 6620 nM (active). Moreover, the Z-AUC in [12] was -0.926 (inactive); in [12] (setting [19]), -1.54; in test [12] (measured here: PEO4 Z-AUC) it was -1.51. Also, the z-score was -0.886 in test [18] (setting [20]), -1.58 in [18] (setting [21]) and -1.64 in [18] (setting [22]).

On to `CC(C)c1noc(N2CCC(COc3ccc(-c4ccc(S(C)(=O)=O)cc4)nc3)CC2)n1`, for which the Potency entry in [1], in test [3], in test [14], in [9] and in test [10] was “inactive” each time. Moreover, the Potency is 3720 nM (active) in test [5]; 2640 nM (active) in test [6]; 7430 nM (active) in [7]; 4690 nM (active) in test [16]; 7430 nM (active) in test [17]; 1180 nM (active) in test [11]. The Z-AUC in [12] was -0.00574 (inactive); in [12] (setting [19]), -0.198; in test [12] (measured here: PEO4 Z-AUC) it was 1.01. Besides, the figures for the z-score in [18] (setting [20]), in test [18] (setting [21]) and in test [18] (setting [22]) were 0.525, 0.308 and 0.324, respectively.

For the compound `O=c1c2ccccc2nc2n1CCc1c-2[nH]c2ccccc12`, the Potency entry in [1], in [14], in [7], in test [8], in test [17] and in test [10] was “inactive” each time. For the same compound, the figures for the Potency in test [2], in test [4] and in [16] were 18700 nM (active), 23500 nM (active) and 13200 nM (active), respectively.

In general, viability refers to a read-out of living cells in per cent, often relative to untreated cells. Turning to `O=C(NCCS(=O)(=O)c1ccc(C(F)(F)F)cn1)c1ccc(Cl)cc1`, the Potency entry in test [1], in [3], in test [14], in test [6], in test [8] and in [9] was “inactive” in each case. In addition, the Potency result in test [16], in test [10], in [11] and in [15] was “inactive” each time. Further, in test [4], the viability is 128% (inactive). In addition, the Z-AUC in [12] is 0.591 (inactive); in [12] (setting [19]) it was 0.415; in test [12] (measured here: PEO4 Z-AUC), 0.479. The z-score is -0.45 in [18] (setting [20]), 0.348 in [18] (setting [21]) and 0.45 in test [18] (setting [22]).

As to `COC(=O)c1ccc2c(C(=Nc3ccc(N(C)C(=O)CN4CCN(C)CC4)cc3)c3ccccc3)c(O)[nH]c2c1`, the Potency was 18700 nM (active) in test [1]; 7430 nM (active) in test [13]; 2090 nM (active) in [3]; 9350 nM (active) in test [4]; 18700 nM (active) in [14]; 662 nM (active) in test [6]. For the same compound, the Potency in test [8] was 6620 nM (active); in test [9], 10500 nM (active); in [17], 3720 nM (active).

As for `O=C(O)CCCc1c[nH]c2ccccc12`, the Potency entry in test [1], in test [3], in test [14], in test [6], in test [9] and in test [10] was “inactive” each time. For the same compound, in test [15], the Potency entry was “inactive”. Also, in test [4], the viability was 113% (inactive). The Potency in test [7] is 26400 nM (active). Also, the results for the Z-AUC in test [12], in [12] (setting [19]) and in test [12] (measured here: PEO4 Z-AUC) were 0.341 (inactive), 0.661 and 0.6, respectively. For the same compound, the values for the z-score in test [18] (setting [20]), in test [18] (setting [21]) and in test [18] (setting [22]) were 0.907, 0.701 and 0.654, respectively.

`COc1cc(-c2nn(C3CCC(N4CCN(C(C)=O)CC4)CC3)c3ncnc(N)c23)ccc1NC(=O)c1cc2ccccc2n1C` (stereo not drawn): the Potency in test [1] is 6620 nM (active); in test [13], 1870 nM (active); in [3], 2640 nM (active); in [4] it was 14800 nM (active); in test [7], 6620 nM (active); in test [9], 2960 nM (active). Moreover, the Potency in test [17] was 18700 nM (active); in test [11] it was 4180 nM (active); in test [15], 3320 nM (active). Besides, the Z-AUC is -1.39 (inactive) in [12], 0.075 in test [12] (setting [19]) and -0.0545 in test [12] (measured here: PEO4 Z-AUC).

With `COc1c(OCCCN2CCOCC2)ccc2c3n(c(=NC(=O)c4cnc(N)nc4)nc12)CCN3`, the Potency in test [1] is 257 nM (active); in [13] it was 102 nM (active); in [3], 812 nM (active); in [4] it was 162 nM (active); in [14], 645 nM (active); in test [6], 1440 nM (active). Also, the Potency in [7] was 457 nM (active); in test [8] it was 115 nM (active); in test [9], 457 nM (active); in test [17], 129 nM (active); in [10], 2040 nM (active); in test [11], 32.3 nM (active). Moreover, in test [15], the Potency is 115 nM (active). Besides, the Z-AUC in test [12] was -1.27 (inactive); in [12] (setting [19]), -1.04; in [12] (measured here: PEO4 Z-AUC) it was -0.708.
